Source: PubChem (National Center for Advancing Translational Sciences (NCATS))
Most compounds without a hit are left out; they make up all but 21% or so of the library.
TDP1 cell noCPT: qHTS for Inhibitors of human tyrosyl-DNA phosphodiesterase 1 (TDP1): qHTS in cells in absence of CPT | hit rate 15% among 420,000 | Potency, µM (top dose mostly 46.2 µM), for inactives: at the highest dose activity change, negative = growth inhibition, most hits filed as inhibitors | DT40 Tdp1-/- hTDP1 cells, no CPT, ATP luminescence, 48 h | AID 686978, 2013; further: potency means the concentration at half of the fitted maximal effect; on the % scale 0 is the no-effect control and ±100 the full control effect; nearly all actives have a fitted effect of over 55% in size
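Readout: luminescence from CellTiter-Glo after 30 min in the dark at RT. Cells: DT40 Tdp1-/- with stable hTDP1, 400/well. Exposure: compounds alone, ≥48 hr, 37 °C.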
D3 antag: D3 dopamine receptor (human) antagonism. max response, negative = inhibition, %. AID 652054. D3R cells, DiscoveRx beta-arrestin luminescence, antagonist mode; stronger effect = lower value. hit rate 2.5% among 360,000. P35462; in the data active means max response below about -50%; inconclusive means no clear call, values can overlap the other calls; further: on the % scale 0 is the no-effect control and ±100 the full control effect
Target sequence (P35462 whole entry, looked up): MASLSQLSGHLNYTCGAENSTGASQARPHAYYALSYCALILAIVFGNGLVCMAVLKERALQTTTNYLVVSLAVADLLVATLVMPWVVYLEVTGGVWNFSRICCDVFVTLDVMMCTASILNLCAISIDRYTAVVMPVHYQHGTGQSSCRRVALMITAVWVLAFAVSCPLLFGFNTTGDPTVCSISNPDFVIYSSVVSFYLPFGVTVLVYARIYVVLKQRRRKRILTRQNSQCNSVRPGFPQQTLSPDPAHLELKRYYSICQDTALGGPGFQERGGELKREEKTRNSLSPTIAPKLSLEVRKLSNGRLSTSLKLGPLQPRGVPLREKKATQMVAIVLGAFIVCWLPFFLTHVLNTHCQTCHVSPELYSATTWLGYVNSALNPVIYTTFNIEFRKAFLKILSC
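Cells plated overnight at 1500 cells/well, then exposed to library compounds with dopamine controls for 90 minutes at 37 degrees C. DiscoveRx reagent added for 30–60 minutes at room temperature; luminescence read, quantitative HTS format.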
DRD3 agonist: activates the human D3 dopamine receptor; hit rate 0.58% among 410,000; max activation, %; AID 652048; D3R DiscoveRx beta-arrestin cells, luminescence, 90 min; in the data active means max activation above about 30%; further: 0% is about no effect
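Cells at 1500/well, incubated overnight, then treated with pinned compounds (dopamine as control) for 90 min at 37 degrees C. DiscoveRx reagent added for 30 - 60 minutes at room temperature; luminescence read.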
IL-1B inflam inh: inhibitors of inflammasome signaling (IL-1 beta secretion). THP-1 LPS/ATP IL-1B secretion, AlphaLISA, 16 h; stronger effect = lower value. activity change, % at 57.5 µM. hit rate 4.7% among 360,000; in the data active means activity change below about -50%; inconclusive means mostly about -30% to -49%; further: on the % scale 0 is the no-effect control and ±100 the full control effect
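Secreted IL-1B measured by AlphaLISA bead assay after 16 h compound exposure of THP-1 cells; compounds (final up to 57.5 uM) added 1 h before LPS (250 ng/mL) and ATP (1.25 mM) stimulation; lower signal means less secretion.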
ClpP mod: qHTS Assay for Activators of ClpP. ATP-dependent Clp protease proteolytic subunit (Bacillus subtilis (strain 168)), P80244. hit rate 1.9% among 340,000. Potency, µM (top dose mostly 57.5 µM), without a hit: at the top dose activity change, negative = active. purified B. subtilis ClpP, FRET peptide cleavage, 20 min. AID 651965, 2013; active means well fitted falling curve with a large enough effect; inconclusive means small, poorly fitted or top-dose-only effect; inactive means no such curve, though single readings can be large or run the other way; further: potency means the concentration at half of the fitted maximal effect; the source files actives as falling curves though it sought activators and does not explain the sign; nearly all actives have a fitted effect of over 65% in size
Target sequence (P80244 whole entry, looked up): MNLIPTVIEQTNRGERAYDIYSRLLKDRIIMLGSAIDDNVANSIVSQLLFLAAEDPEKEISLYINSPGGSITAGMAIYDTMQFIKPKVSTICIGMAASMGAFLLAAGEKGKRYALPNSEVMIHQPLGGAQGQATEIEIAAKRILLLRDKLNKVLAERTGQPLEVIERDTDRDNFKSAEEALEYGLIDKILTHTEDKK
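Purified B. subtilis ClpP, 10 microg/mL final in Tris/HCl pH8 with KCl, BSA, glycerol and Tween-20, cleaved an Abz/nitrotyrosine-quenched decapeptide. Fluorescence (ex 320, em 430) was read at 0 and 20 min at room temperature. Delta was normalized to 5.8 microM ADEP and DMSO/no-enzyme controls.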
DT40 TDP1 CPT: DT40-hTDP1 cell growth loss with CPT | chicken DT40 Tdp1-/-;hTDP1 cells + 20 nM CPT, ATP luminescence, 48 h | Potency, µM (doses to about 46.2 µM), without a hit: at the highest dose activity change, negative = growth inhibition, usual class: inhibitors | hit rate 12% among 420,000 | AID 686979; further: potency means the concentration at half of the fitted maximal effect; on the % scale 0 is the no-effect control and ±100 the full control effect; nearly all actives have a fitted effect of over 55% in size
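Chicken DT40 Tdp1-/- cells complemented with human TDP1, 400 cells/well, exposed to compounds plus 20 nM camptothecin for at least 48 h at 37 C; viability read as ATP content by CellTiter-Glo luminescence.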
The depositor's hits bear a star; ? = inconclusive; · = not tested or not shown. Unless noted, the call rests on the fitted dose curve; in most records, active means well fitted inhibition curve with a large enough effect; inconclusive means small, poorly fitted or top-dose-only effect; inactive means flat fitted curve, though single readings scatter.

SMILES | TDP1 cell noCPT | D3 antag | DRD3 agonist | IL-1B inflam inh | ClpP mod | DT40 TDP1 CPT
COc1ccc2c(c1)cc(C(=O)N[C@@H](CCSC)C(=O)N1CCC(C(=O)O)CC1)n2C | 0% | 12 | 22 | 1 | 3% | -2%
CCOC(=O)C1CCN(C(=O)CN2C(=O)C(C(C)C)Oc3ccccc32)CC1 (configuration not stated) | -27% | 6 | -34 | -7 | 3.5µM* | -19%
O=C(c1ccc(Cn2cc(Br)cn2)cc1)N1CCN(c2ccccc2)CC1 | 16µM* | 21 | 18 | -11 | -1% | 15µM*
OCCC1CN(Cc2cnc(-c3ccc(Cl)cc3)nc2)CCN1C1CCCC1 (configuration not stated) | 15µM* | -18 | -21 | -73* | · | 23µM*
Cc1ccc(CS(=O)(=O)c2ncc(Cl)c(C(=O)Nc3nc4ccc(F)cc4s3)n2)cc1 | 2.6µM* | · | -14 | · | -1% | 5.2µM*
Cc1ccc(S(=O)(=O)N2CCOCC2)cc1C(=O)OCC(=O)Nc1ccc2[nH]c(=O)[nH]c2c1 | -3% | 15 | 0 | 10 | 1% | -4%
CCOC(=O)N1CCC(NCCNC(=O)c2ccccc2Cl)CC1 | 4% | ? | -2 | 1 | 0% | -3%
CCN(c1ccc(C)cc1C)S(=O)(=O)c1nnc(NC(=O)CC(C)C)s1 | ? | · | -11 | · | -4% | ?
C=COC(=O)CSc1nc(-c2cccs2)ccc1C#N | 3% | 14 | 16 | 34 | 28µM* | -22%
COc1ccc(/C=C(\NC(=O)c2cccs2)C(=O)Nc2cccc3ccccc23)cc1OC | 18µM* | 6 | -8 | 17 | 0% | ?
COc1ccc(OC)c(S(=O)(=O)Nc2cc3c4c(c2)CC(=O)N4CCC3)c1 | 15µM* | 24 | 3 | 43 | · | ?
COc1cc(OC)cc(-c2nnc(Nc3nc4c(F)cccc4s3)o2)c1 | ? | -19 | -6 | 33 | ? | 21µM*
CCN(CC)CCOC(=O)c1cc(Cl)c(N)cc1OC | 0% | -58* | -70 | 6 | -4% | 2%
Cc1ccc(C(C(=O)NC2CCCCC2)N(C(=O)Cc2c[nH]c3ccccc23)c2ccccc2C)o1 (configuration not stated) | 21µM* | 1 | 2 | 21 | -7% | 26µM*
CCn1c2ccccc2c2cc(/C=N/O)ccc21 | ? | 14 | 1 | -12 | 3% | ?
C[C@@]12C(=O)N(Cc3ccco3)CC(=O)N1[C@H]1c3cc(Cl)ccc3OC[C@@H]1[C@@H]2c1ccccc1 | ? | 0 | 0 | ? | -1% | ?
O=C(CC1(O)C(=O)N(CCc2ccccc2)c2ccccc21)c1ccccn1 (configuration not stated) | 5.2µM* | -11 | -6 | -10 | · | 2.6µM*
O=C(CCN1C(=O)S/C(=C\c2ccc(Cl)cc2)C1=O)Nc1ccc(C(=O)O)cc1 | -27% | -9 | -1 | -20 | -2% | -2%
CCCCCCn1nc(C(=O)N(CCCC)c2c(N)n(CCC)c(=O)[nH]c2=O)c2ccccc2c1=O | -25% | 6 | -6 | -11 | 0% | -23%
Cc1ccc2nc(-c3ccccn3)c(NC3CCCC3)n2c1 | 0.33µM* | 0 | -17 | -14 | · | 1.3µM*
Cc1ccc(C)c(OCC(O)CN2CCC(CN3C(=O)c4cccc5cccc(c45)C3=O)CC2)c1 (configuration not stated) | 5.8µM* | ? | -9 | -97* | -11% | 5.2µM*
Cc1cc(C)nc(NS(=O)(=O)c2ccc(NC(=O)c3ccccc3O)cc2)n1 | -3% | · | 2 | · | 3% | -11%
O=C(COC(=O)c1ccc(O)cc1)NCC1COc2ccccc2O1 (configuration not stated) | -12% | -5 | -6 | 22 | -2% | 2%
COCCNC(=S)NCCCNc1nc2cc3c(cc2cc1C#N)OCO3 | -24% | 56 | 5 | 33 | 14µM* | -13%
O=C(NC1CCCC1)C(c1ccc(F)cc1)N(Cc1ccc(F)cc1)C(=O)c1ccn[nH]1 (configuration not stated) | -20% | 12 | 1 | -6 | 1% | 9%
SMILES | TDP1 cell noCPT | D3 antag | DRD3 agonist | IL-1B inflam inh | ClpP mod | DT40 TDP1 CPT
COc1ccc(CNC(=O)Cn2c(=O)nc(-c3ccccc3F)c3cc(Cl)ccc32)cc1OC | 0% | · | -15 | · | 2% | -9%
Brc1ccc(-c2cn3ccccc3n2)s1 | 23µM* | -26 | -5 | 4 | ? | 7.3µM*
CCn1c2ccccc2c2cc(/C=N/NC(=O)c3cccc(C)c3)ccc21 | 18µM* | -27 | -6 | 47 | -18% | 29µM*
Cc1ccc(S(=O)(=O)N(CCC(=O)N2CCOCC2)c2ccccc2)cc1 | -11% | 20 | 4 | 8 | 1% | -17%
COc1ccc(/C=N/NC(=O)c2ccc(OC)c(OC)c2)cc1COc1c(F)c(F)c(F)c(F)c1F | ? | 1 | 4 | 32 | -16% | 16µM*
Cc1ccc(CS(=O)(=O)c2ncc(Cl)c(C(=O)Nc3nc4ccc(C)cc4s3)n2)cc1 | 3.7µM* | · | -13 | · | 0% | 2.9µM*
CCCCN(CCCC)C(=O)c1cc2ccccc2c(=O)o1 | 16µM* | 12 | 1 | 6 | -5% | ?
Brc1ccccc1-n1nnc(-c2ccnc3ccccc23)n1 | ? | -7 | 28 | 20 | -4% | ?
COc1cccc(/C=C/C(=O)OCC(=O)NCC2CCCCC2)c1OC | 15% | 4 | -13 | 9 | 4% | -17%
COc1cc(C=O)ccc1OCCCOc1ccccc1[N+](=O)[O-] | -2% | 0 | 3 | -3 | -1% | 6%
COc1ccc(-c2c(C)nn3c4c(cnc23)C(=O)CC(c2ccc(C)cc2)C4)cc1 (configuration not stated) | -4% | · | -7 | · | -2% | -6%
CCOC(=O)CCCCCC(=O)Nc1ccc2c(c1)C(=O)N([C@H](C)CO)C[C@H](C)[C@H](CN(C)C(=O)C1CCCCC1)OCCCC[C@@H](C)O2 | 21µM* | -24 | -13 | 20 | -3% | ?
CCN(CC)c1ccc(NS(=O)(=O)c2ccc(OC)cc2)cc1 | 2% | 11 | 3 | 21 | · | 20%
